Measurements as given in publication PMC4336329 (PLoS ONE, 2015).
About 14,000 (4.5%) of roughly 310,000 compounds showed an effect of 50% or more. The effect is printed as a negative number. Only a selection was taken, and strong results are over-represented in it overall.

biological target: human ether-à-go-go-related gene (hERG) potassium channel (human, UniProt Q12809); test: primary screen, population patch clamp on CHO cells stably expressing hERG; higher = less effect of the substance
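Note: peak tail current of the secondary pulse compared with the same well before compound.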

Sequence of human ether-à-go-go-related gene (hERG) potassium channel (Q12809 whole entry, looked up): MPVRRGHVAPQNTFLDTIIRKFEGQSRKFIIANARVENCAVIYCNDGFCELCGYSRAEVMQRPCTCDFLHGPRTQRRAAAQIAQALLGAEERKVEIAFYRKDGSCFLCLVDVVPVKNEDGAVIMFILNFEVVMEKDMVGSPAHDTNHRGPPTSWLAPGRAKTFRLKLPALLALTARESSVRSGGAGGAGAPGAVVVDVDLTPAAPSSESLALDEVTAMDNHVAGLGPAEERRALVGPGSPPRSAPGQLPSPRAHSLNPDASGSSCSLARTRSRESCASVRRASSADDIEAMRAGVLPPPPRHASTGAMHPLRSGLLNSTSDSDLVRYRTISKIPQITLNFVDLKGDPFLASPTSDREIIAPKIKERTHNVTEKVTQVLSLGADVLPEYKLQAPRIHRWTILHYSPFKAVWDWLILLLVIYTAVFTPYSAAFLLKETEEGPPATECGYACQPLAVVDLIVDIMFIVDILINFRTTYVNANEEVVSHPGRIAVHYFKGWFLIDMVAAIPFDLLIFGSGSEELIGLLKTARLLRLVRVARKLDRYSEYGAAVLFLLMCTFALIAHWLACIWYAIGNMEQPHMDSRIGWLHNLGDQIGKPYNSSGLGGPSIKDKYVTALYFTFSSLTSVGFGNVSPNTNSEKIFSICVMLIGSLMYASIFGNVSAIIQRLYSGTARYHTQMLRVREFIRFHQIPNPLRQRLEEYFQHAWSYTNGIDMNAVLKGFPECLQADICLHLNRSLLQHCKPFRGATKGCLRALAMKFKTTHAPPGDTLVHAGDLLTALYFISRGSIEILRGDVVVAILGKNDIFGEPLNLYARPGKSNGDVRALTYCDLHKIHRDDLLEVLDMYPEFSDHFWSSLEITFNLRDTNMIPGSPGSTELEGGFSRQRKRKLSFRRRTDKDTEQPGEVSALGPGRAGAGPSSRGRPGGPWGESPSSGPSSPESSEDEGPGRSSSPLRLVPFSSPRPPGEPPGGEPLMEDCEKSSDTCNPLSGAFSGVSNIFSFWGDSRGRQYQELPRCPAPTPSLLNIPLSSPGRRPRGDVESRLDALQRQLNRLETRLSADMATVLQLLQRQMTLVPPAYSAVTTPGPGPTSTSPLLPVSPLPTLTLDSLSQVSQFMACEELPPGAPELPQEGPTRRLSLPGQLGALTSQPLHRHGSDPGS

Structure (SMILES)	hERG current change (%, negative = inhibition) at 10uM [%]
CCC1CCCCN1CCCNC(=O)Cn1ncc2c([nH]c3ccc(C)cc32)c1=O (stereo not shown)	-6.66
CC(=O)c1ccccc1OCCCN1CCCCC1.O=C(O)C(=O)O	-31.8
CCOC(=O)C1CCCN(CC(O)COCc2ccc3c(c2)OCO3)C1 (stereo not shown)	-23.5
Nc1nccnc1C(=O)OCC(=O)N1CCN(S(=O)(=O)c2ccc(Cl)cc2)CC1	-15.4
CSc1ccc(Cl)c(C(=O)Nc2ccc(N3CCOCC3)cc2)c1	-1.67
c1ccc(OCCCn2nnc(-c3ccc(N4CCOCC4)cc3)n2)cc1	15.4
Oc1oc(-c2ccccc2)nc1C=NCc1ccncc1	-7.6
Clc1ccc(-n2ncc3c(NCCN4CCOCC4)ncnc32)cc1	-34.7
COc1ccccc1S(=O)(=O)Cc1ccc(C(=O)NCc2ccco2)o1	-33.5
Cc1cccc(CN2CCN(CC(C)C)C(CCO)C2)n1 (stereo not shown)	17.7
COC(=O)c1cc(Br)ccc1OC(=O)c1cccnc1	7.06
Cc1ccccc1N1C(=O)C(Oc2ccc(Cl)cc2)C1CNCCCOC(C)C (stereo not shown)	-53.4
[Cl-].c1ccc(-c2c[nH]c3[n+]2CCCCC3)cc1	-2.27
Cc1ccc(C(=O)NC(C)c2ccc(-n3ccnc3)cc2)c(C)c1 (stereo not shown)	-57.4
O=C(NCCO)c1nc(C(=O)c2ccccc2)c2ccccc2n1	15.9
Cc1c(CCOC(=O)CC23CC4CC(CC(C4)C2)C3)sc[n+]1CC(=O)c1ccc(Br)cc1.[Br-]	-75.1
O=S(=O)(c1ccc2c(c1)OCCO2)N1CCC(n2cnc3cc(F)ccc32)CC1	-62.4
Cc1cc(=O)n(CC(=O)Nc2cc(Cl)ccc2C)c(C(C)C)n1	-1.59
Cc1ccc(C)c(NC(=S)NNc2ccc(F)cc2F)c1	5.57
CCOC(=O)c1ccccc1NC(=O)COC(=O)CCC(=O)c1ccccc1	16.3
CCc1ccc(NC(=O)C/C(C)=N/NC(=O)COc2ccc(C)cc2Br)cc1	-30.5
O=C(CCCn1c(=O)[nH]c2ccsc2c1=O)NCc1cccs1	4.11
C[C@H](NC(=O)c1cc2c(cn1)[nH]c1ccccc12)C(=O)O	18.4
OCCN(Cc1ccccc1)Cc1ccc(Cl)cc1Cl	-14
CCCCCCS(=O)[C@H]1CS(=O)(=O)C[C@@H]1S(=O)CCCCCC (stereo partly shown)	-66.7

Structure (SMILES)	hERG current change (%, negative = inhibition) at 10uM [%]
CCN(CC)CCCNC(=O)C1CCN(c2ncnc3c2sc2cccc(F)c23)CC1	-50.2
O=C(NCCS(=O)(=O)N1CCN(c2ccccc2)CC1)C1CC1	3.93
Clc1ccc(C[n+]2c(-c3ccccc3)cc(-c3ccccc3)cc2-c2ccccc2)cc1.[O-][Cl+3]([O-])([O-])[O-]	-79.5
NC(=O)C1CCN(CC(O)CSc2ccccc2)CC1 (stereo not shown)	-0.00192
Cc1ccn2c(=O)nc(SCC(=O)N3CCC(C)CC3)nc2c1	-18.4
COc1nc2c(C)cccc2cc1-c1noc(-c2ccco2)n1	-8.01
Cc1c(C(=O)Nc2ccc(F)c(F)c2)oc2ccc(S(=O)(=O)N3CCCCC3)cc12	-0.731
CCC(=O)Nc1ccc(Cl)c(NC(=O)c2ccc([N+](=O)[O-])cc2)c1	-5.07
O=C(Nc1ccc(N2CCCC2)cc1)c1cc2ccccc2o1	20.4
O=C1CCC(C(=O)OCC(=O)N2N=C3/C(=C/c4ccccc4)CCCC3C2c2ccccc2)N1 (stereo not shown)	-70.3
N#CC(c1ccc(Cl)nn1)c1c(F)cccc1Cl (stereo not shown)	9.59
O=C(NCc1ccco1)Nc1ccc2snnc2c1	2.51
CCOC(=O)CN1C(=O)C(O)(CC(=O)c2cccc(OC)c2)c2ccccc21 (stereo not shown)	5.13
Cn1c(=O)c2c(nc(CN3CCN(C(=O)c4ccco4)CC3)n2CCc2ccccc2)n(C)c1=O	-66.3
Cc1ccccc1NC(=O)CN1CCC(n2nnc3ccccc32)CC1	-38.8
CCCn1c(=O)c2c(nc3n2CCCN3CCc2ccc(OC)c(OC)c2)n(C)c1=O	-23.7
O=[N+]([O-])c1ccc(CS(=O)(=O)c2ccc(Cl)cc2)cc1	-9.81
C=C1C(=O)[C@@]23[C@H](O)C[C@@H]4C(C)(C)CC[C@H](O)[C@]4(C)[C@@H]2C[C@H](O)[C@@H]1[C@H]3O	-0.141
CCn1c(SCC(=O)N/N=C/C=C\c2ccccc2[N+](=O)[O-])nnc1-c1ccccc1	-67
CCCN1Cc2cccc(C(=O)NC(CC(=O)OCC)c3ccc(OCC)c(OC)c3)c2C1=O (stereo not shown)	-31.2
CC(C)=CCCC(C)CN1CCC(N2CCC(C(=O)N3CCCC3)CC2)CC1 (stereo not shown)	-74.8
O=C(Nc1ccc(C(=O)N2CCCC2)cc1)c1ccc2c(c1)OCO2	-0.403
CC1CC2c3cccc(C(=O)O)c3C(=O)N2c2ccc(Cl)cc21 (stereo not shown)	5.97
COc1ccccc1NC(=O)NCCN1CCN(c2cccc(Cl)c2)CC1	-9.6
COc1ccc(NC(=O)c2nc(C)n(-c3ccc([N+](=O)[O-])cc3)n2)cc1	-44.9

Structure (SMILES)	hERG current change (%, negative = inhibition) at 10uM [%]
N#CC1(NC(=O)CN2C(=O)c3ccc([N+](=O)[O-])cc3C2=O)CCCCC1	4.83
c1ccc(Nc2nc(NCCN3CCOCC3)nc(Nc3ccccc3)n2)cc1	-15.2
O=C(CNC(=S)N(Cc1ccccc1F)C1CCCCC1)NC1CC1	-4.74
Cl.Nc1nc(N2CCN(c3ccccn3)CC2)nc2ccccc12	-68.4
OC(CN1CCN(c2ccccn2)CC1)Cn1c2ccc(Cl)cc2c2cc(Cl)ccc21 (stereo not shown)	0.599
Cc1sc2nc(CN3CCOCC3)nc(N3CCOCC3)c2c1C.O=C(O)C(=O)O	-10.8
Cc1cc(-c2ccc(C)c(S(=O)(=O)NCC3CCN(Cc4ccccc4F)CC3)c2)on1	-52.8
O=C(CN1CCC(C(=O)c2ccc3c(c2)OCCO3)CC1)Nc1ccccc1F	-0.724
CCC(=O)OC1(C)C(=O)C=C2C=C(C3CC3)OC=C2C1=O (stereo not shown)	12.5
CCCCn1c(SCC(=O)NC2CCCC2)nnc1-c1ccco1	-54.8
CN1CCC(=O)N([C@H](CSc2ccc(Br)cc2)Cc2ccccc2)CC1	-64.8
COc1cccc(NC(=O)c2ccc3c(c2)N(CC(=O)N2CCOCC2)C(=O)C(C)(C)O3)c1	-5.35
CCOc1ccc2ccccc2c1/C=N\NC(=O)OC	12.7
O=C(CSc1ccccc1Cl)N1CCC(c2nc3ccccc3s2)CC1	-7.4
COc1ccc(/C=N/NC(=S)NCC2CCCO2)cc1 (stereo not shown)	6.97
Cc1cc(Br)cn2ccnc12	-6.51
COc1ccccc1CCNC(=O)CCC(=O)N1CC2C[C@@H](C1)Cn1c2cccc1=O	6.31
COC(=O)c1c(C)nn(-c2ccc(F)c(Cl)c2)c1-c1cc(C)on1	-4.39
COc1ccc(C2c3sc(=O)[nH]c3SC3C4CCC(C4)C23)cc1OC (stereo not shown)	-17.5
CCCC(=O)Nc1ccc(NC(=O)c2ccccn2)cn1	-8.57
C[C@@H](CN1CCC(Cc2ccccc2)CC1)[C@@H](O)c1ccc(O)cc1.Cl	-71.3
CC(=O)c1ccccc1NC(=O)COC(=O)C1CCCN1S(=O)(=O)c1ccccc1F (stereo not shown)	-0.476
NS(=O)(=O)c1ccc(-c2cccc(/C=C3\SC(=O)NC3=O)c2)cc1	7.87
COCCNC(=O)C(c1ccc(C)o1)N(C(=O)c1snc(C(N)=O)c1N)c1cc(C)cc(C)c1 (stereo not shown)	-28.5
COc1ccc(C(=O)C2CCCN(C(=O)c3noc4c3CCCC4)C2)cc1F (stereo not shown)	-39.9

Structure (SMILES)	hERG current change (%, negative = inhibition) at 10uM [%]
Nc1c(Cl)cc(-c2csc(N3CCCC3c3nc4cc(Cl)c(Cl)cc4n3CCCO)n2)cc1Cl (stereo not shown)	-2.8
CCOc1ccc(S(=O)(=O)N2CCOCC2)cc1NC(=O)CSCc1c(C)noc1C	-17.3
CC(C)C[C@@H](COc1ccccc1)N1CCN(Cc2ccccc2)CCC1=O	-35.4
O=C1c2ccccc2C(=O)N1CC(O)COc1ccc(Br)cc1 (stereo not shown)	-1.51
CCOc1ccc(NC(=S)NC(C)C(c2ccccc2)N2CCN(C)CC2)cc1 (stereo not shown)	-58.5
N#Cc1cc2ccccc2nc1SCC(=O)Nc1ccc(S(=O)(=O)N2CCCC2)cc1	6.03
Cc1ccc(NC(=O)c2ccc(Cl)c(NC(=O)c3cccs3)c2)cc1	-12.5
CCOCCCNC(=O)c1cc2cc3cc(OC)ccc3nc2o1	-7.74
Cn1c(SCC(=O)N2CCCC2)nc2cccnc21	16.9
Cc1ccc(S(=O)(=O)Nc2ccc3c(c2)nc(CCN2CCN(c4ccccn4)CC2)n3C)cc1	-84.6
Cc1cccc(Oc2nc(CN3CCOCC3)nc3sc4c(c23)CCCC4)c1	-29.7
COc1ccc(C(CNS(=O)(=O)c2ccccc2)N2CCN(C)CC2)cc1 (stereo not shown)	-35.7
COc1ccc(S(=O)(=O)O/N=C2\CCSc3ccc(C)cc32)cc1	3.61
CCOc1ccccc1CNC(=O)C(C)n1nc(C)c2c(C)n(-c3ccccc3)nc2c1=O (stereo not shown)	-65.4
c1ccc(COc2ccccc2CNc2nn[nH]n2)cc1	13.1
CC(C)C(NC(=O)C1CCCCC1)C(=O)N1CCN(c2ccc(F)cc2)CC1 (stereo not shown)	-55.7
O=C(Nc1cccc(F)c1)c1cccc2c1C(=O)N(C1CCCCC1)C2	12.2
O=S(=O)(c1ccc(F)cc1)N1CCC2(CC1)OCCN2S(=O)(=O)c1cccs1	-10.9
COC(=O)c1ccccc1NC(=O)CN1CCC(C)CC1	9.3
CCCCn1nnnc1SCC(=O)N(CC)CC	10.4
CC1(C)CC(=O)/C(=C(/O)Cc2ccccc2)C(=NCCc2ccccc2)C1	-45.2
CC(=O)N1CCC(C(=O)c2ccc(Cl)cc2)CC1	-0.317
Cc1ccc(S(=O)(=O)C2(C(=O)N3CCCCCC3)CC2)cc1	-11.6
Cc1cc2c(N=NC(=O)C3CC3c3ccccc3)c(O)[nH]c2cc1Br (stereo not shown)	0.687
O=C(NCC(c1cccs1)N1CCc2ccccc21)c1ccccc1 (stereo not shown)	15.3
